Measured values reported in PubChem BioAssay (NCATS).
Results filed as inconclusive are left out. Active and inactive are the calls of the source. Unless noted, calls follow the shape of the dose curve; as a rule, active = well fitted curve in the direction sought with a large enough effect; inconclusive = small, poorly fitted or top-dose-only effect, or another doubt; inactive = no such curve, though single readings can be large; an effect the other way counts as inactive or inconclusive.

How the values were obtained:
[1] = Cellular Toxicity (caspase-3) Renal Proximal Tubule (AID 667);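 also: cells exposed to compound for 16 hours at 37 °C before detection; 0% = DMSO basal and 100% = 10 µM staurosporine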
Outline: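 Freshly isolated primary rat kidney proximal tubule cells, 1000/well, treated 16 hr at 37 °C, then Caspase-Glo 3/7 luminescence after 1 hr. Normalized to DMSO and 10 uM staurosporine; AC50 from Hill fit.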

[2] = target: Guanine nucleotide-binding protein G(i) subunit alpha-1 (Homo sapiens) (UniProt P63096); test: qHTS Assay for Inhibitors of RGS12 GoLoco Motif Activity (Green Fluorophore) (AID 879);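 also: 0% = labeled peptide with Gαi1 and full inhibition = labeled peptide alone without protein; negative values mean loss of peptide binding seen as reduced polarization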
Chain of Guanine nucleotide-binding protein G(i) subunit alpha-1 (Homo sapiens) (P63096 whole entry, looked up): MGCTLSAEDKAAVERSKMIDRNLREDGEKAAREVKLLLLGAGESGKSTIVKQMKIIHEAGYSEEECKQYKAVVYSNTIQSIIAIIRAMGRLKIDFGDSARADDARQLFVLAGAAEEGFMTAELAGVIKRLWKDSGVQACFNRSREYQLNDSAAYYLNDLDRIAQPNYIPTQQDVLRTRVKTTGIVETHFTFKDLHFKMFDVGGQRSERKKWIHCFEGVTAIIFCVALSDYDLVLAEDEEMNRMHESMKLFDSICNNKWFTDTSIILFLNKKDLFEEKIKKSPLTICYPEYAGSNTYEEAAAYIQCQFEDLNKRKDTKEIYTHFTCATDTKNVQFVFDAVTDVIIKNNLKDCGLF
Outline: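 A drop in FITC polarization marked displacement of the FITC-tagged RGS12 GoLoco peptide (10 nM) from Gαi1 (50 nM). Compounds were incubated 10 min at room temperature in Tris pH 7.5 buffer containing 150 mM NaCl, 0.1 mM GDP and 0.05% NP40; unlabeled peptide titration served as control.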

[3] = target: Cytochrome P450 2C9 (Homo sapiens) (UniProt P11712); test: qHTS Assay for Inhibitors and Substrates of Cytochrome P450 2C9 (AID 883); also: % is scaled to controls: 0 for no effect and ±100 for the full control effect; nearly all actives have a fitted effect of over 60% in size
Chain of Cytochrome P450 2C9 (Homo sapiens) (P11712 whole entry, looked up): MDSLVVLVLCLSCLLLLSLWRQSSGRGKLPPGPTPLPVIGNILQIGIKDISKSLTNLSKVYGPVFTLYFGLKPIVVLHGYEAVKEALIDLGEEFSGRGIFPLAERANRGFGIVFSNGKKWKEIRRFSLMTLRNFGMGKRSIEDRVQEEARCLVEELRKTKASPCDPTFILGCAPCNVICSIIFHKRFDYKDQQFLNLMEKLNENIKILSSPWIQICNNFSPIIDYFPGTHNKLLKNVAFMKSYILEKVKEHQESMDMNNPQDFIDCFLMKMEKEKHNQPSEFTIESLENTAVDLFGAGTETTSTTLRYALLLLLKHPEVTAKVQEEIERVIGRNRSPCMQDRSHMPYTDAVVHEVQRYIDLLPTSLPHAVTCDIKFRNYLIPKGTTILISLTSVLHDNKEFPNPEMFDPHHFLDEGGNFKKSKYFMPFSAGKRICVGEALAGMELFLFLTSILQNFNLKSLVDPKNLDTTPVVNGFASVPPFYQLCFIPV
Outline: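 10nM CYP2C9 + 100uM Luciferin-H (=KM), 25mM KPO4; cpd 10 min 37C; NADPH regen, 60 min 37C; stop/detect with P450 Glo-Buffer 20 min; luminescence. Norm. to 57uM sulphaphenazole as full inhibition.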

[4] = target: Cytochrome P450 3A4 (Homo sapiens) (UniProt P08684); test: qHTS Assay for Inhibitors and Substrates of Cytochrome P450 3A4 (AID 884); also: nearly all actives have a fitted effect of over 50% in size; also: potency is read from the fitted curve at half-maximal effect
Chain of Cytochrome P450 3A4 (Homo sapiens) (P08684 whole entry, looked up): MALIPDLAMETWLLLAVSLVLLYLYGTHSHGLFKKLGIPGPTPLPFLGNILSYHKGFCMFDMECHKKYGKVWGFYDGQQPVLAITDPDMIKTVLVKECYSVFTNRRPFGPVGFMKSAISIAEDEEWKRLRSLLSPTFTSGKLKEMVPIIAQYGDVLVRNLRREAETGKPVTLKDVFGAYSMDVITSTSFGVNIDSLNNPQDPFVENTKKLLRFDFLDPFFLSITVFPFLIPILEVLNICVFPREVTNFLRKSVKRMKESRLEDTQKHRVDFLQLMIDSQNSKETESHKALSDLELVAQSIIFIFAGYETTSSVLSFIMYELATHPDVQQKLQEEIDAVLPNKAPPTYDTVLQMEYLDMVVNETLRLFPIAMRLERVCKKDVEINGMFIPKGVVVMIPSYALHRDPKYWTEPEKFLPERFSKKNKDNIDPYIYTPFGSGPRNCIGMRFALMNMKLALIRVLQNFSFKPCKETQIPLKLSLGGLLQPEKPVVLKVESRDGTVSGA
Outline: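 Luminescent readout of luciferin produced by CYP3A4 (20 nM) dealkylation of Luciferin-PPXE, 25 uM (its KM). NADPH-driven reaction ran 60 min at RT after 10 min compound preincubation; data scaled to 57 uM ketoconazole as 100% inhibition.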

[5] = target: Cytochrome P450 2D6 (Homo sapiens) (UniProt P10635); test: qHTS Assay for Inhibitors and Substrates of Cytochrome P450 2D6 (AID 891); also: nearly all actives have a fitted effect of over 60% in size; also: potency is read from the fitted curve at half-maximal effect
Chain of Cytochrome P450 2D6 (Homo sapiens) (P10635 whole entry, looked up): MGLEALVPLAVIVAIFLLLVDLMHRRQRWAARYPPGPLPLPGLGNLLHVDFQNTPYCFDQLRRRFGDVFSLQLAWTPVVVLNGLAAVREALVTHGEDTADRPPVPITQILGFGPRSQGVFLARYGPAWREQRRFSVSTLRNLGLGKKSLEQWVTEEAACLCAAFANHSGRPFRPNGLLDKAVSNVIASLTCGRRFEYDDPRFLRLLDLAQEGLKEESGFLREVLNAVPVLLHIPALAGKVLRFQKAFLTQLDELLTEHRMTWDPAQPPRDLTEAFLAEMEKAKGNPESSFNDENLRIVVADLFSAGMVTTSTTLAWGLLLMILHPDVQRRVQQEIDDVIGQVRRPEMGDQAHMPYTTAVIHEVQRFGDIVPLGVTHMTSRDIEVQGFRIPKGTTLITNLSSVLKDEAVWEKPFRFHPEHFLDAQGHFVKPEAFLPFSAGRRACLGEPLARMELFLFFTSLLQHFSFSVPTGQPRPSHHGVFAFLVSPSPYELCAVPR
Outline: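 Luminescent read-out of luciferin formed by 5 nM human CYP2D6 demethylating 30 uM Luciferin-ME EGE (Km level) over 60 min at room temperature after NADPH regeneration addition. Data normalized to full inhibition by 1.43 uM quinidine.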

[6] = target: Cytochrome P450 2C19 (Homo sapiens) (UniProt P33261); test: qHTS Assay for Inhibitors and Substrates of Cytochrome P450 2C19 (AID 899); also: nearly all actives have a fitted effect of over 60% in size; also: potency is read from the fitted curve at half-maximal effect
Chain of Cytochrome P450 2C19 (Homo sapiens) (P33261 whole entry, looked up): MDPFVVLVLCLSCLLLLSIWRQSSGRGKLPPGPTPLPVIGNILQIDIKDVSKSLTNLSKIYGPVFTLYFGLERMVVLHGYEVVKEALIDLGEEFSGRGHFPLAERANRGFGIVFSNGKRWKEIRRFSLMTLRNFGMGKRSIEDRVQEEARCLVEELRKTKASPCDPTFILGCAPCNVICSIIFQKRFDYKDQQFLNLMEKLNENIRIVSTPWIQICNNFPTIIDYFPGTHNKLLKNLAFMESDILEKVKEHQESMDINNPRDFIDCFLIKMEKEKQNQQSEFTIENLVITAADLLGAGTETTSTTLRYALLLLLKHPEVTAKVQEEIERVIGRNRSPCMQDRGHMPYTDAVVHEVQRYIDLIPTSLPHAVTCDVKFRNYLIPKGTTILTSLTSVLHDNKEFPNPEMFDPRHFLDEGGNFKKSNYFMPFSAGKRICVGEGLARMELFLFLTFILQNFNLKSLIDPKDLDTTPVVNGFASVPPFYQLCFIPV
Outline: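 Luminescent read-out of luciferin formed from Luciferin-H EGE (10uM, equal to KM). Enzyme 5nM in 50mM KPO4; compound added, 10 min at 37C, then NADPH regenerating system for 60 min at 37C. Full inhibition defined by 57uM ketoconazole.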

[7] = qHTS Assay for Identification of Small Molecule Agonists for Thrombopoietin (TPO) Signaling Pathway (AID 917); also: % is scaled to controls: 0 for no effect and ±100 for the full control effect
Outline: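 Stimulation at the TPO EC50 (26 pM final) was used to detect activators. Ba/F3 mouse cells bearing human TPO receptor and a luciferase reporter under the Glycoprotein IIb promoter were exposed to compounds for 24 hrs at 37 C.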

[8] = Cell Viability - LYMP2-001 (AID 921);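 also: series mostly up to about 92 µM; 0% = DMSO only and full inhibition = tetraoctylammonium bromide control wells; nearly all actives have a fitted effect of over 70% in size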
Outline: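 Human lymphoblastoid LYMP2-001 cells, 2500 per well, in complete medium, treated 24 h at 37 C. Viability from cellular ATP by CellTiter-Glo luminescence; AC50 from Hill-equation fits of qHTS concentration-response.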

[9] = Confirmation and Secondary Assay for Modulators of Hemoglobin Beta Chain Splicing at IVS2 705 locus (AID 930);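 also: HeLa cells stably expressing the EGFP-705 splicing reporter; GFP fluorescence per well restored by corrected splicing of the IVS2-705 intron in EGFP; series mostly up to about 46 µM; % of control where 0% means no effect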
Outline: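 Fluorescence gain (488 nm laser, 500-520 nm PMT) reflects restored correct splicing of a mutant IVS2-705 intron inside EGFP in stably transfected HeLa cells after 2-day compound treatment.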

[10] = target: Pyruvate kinase (Leishmania mexicana) (UniProt Q27686); test: qHTS Validation Assay for Inhibitors of Leishmania Mexicana Pyruvate Kinase (AID 945);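 also: 0% = DMSO only neutral control wells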
Chain of Pyruvate kinase (Leishmania mexicana) (Q27686 2-499 E452W): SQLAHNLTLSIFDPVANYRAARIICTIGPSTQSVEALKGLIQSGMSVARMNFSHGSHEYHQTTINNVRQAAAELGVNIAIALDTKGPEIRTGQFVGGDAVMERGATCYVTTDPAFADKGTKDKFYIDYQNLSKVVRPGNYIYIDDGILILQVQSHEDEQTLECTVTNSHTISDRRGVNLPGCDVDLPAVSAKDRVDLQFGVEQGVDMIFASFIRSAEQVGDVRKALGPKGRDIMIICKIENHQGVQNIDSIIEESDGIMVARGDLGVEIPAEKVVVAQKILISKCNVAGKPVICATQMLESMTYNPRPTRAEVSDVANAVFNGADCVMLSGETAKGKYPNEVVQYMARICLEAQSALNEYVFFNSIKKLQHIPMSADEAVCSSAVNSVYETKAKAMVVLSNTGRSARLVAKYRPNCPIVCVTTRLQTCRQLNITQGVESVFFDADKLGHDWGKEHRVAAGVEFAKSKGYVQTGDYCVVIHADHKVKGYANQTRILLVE
Outline: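 Compounds are tested as eight-point concentration series. Reactions contain 0.2 nM LmPYK E451W, 0.5 mM PEP, 0.1 mM ADP, 7 mM MgCl2 and 50 mM KCl at pH 7.2, run 1 h at room temperature, then read by PKLight luminescence.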

[11] = MultiTox-Fluor Cytotoxicity Assay - LYMP1-001 - Dead Cells (AID 946)
Outline: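 Cytotoxicity as increased dead-cell protease fluorescence (bis-AAF-R110, 485/520 nm), read 60 min after MultiTox-Fluor reagent. Human lymphoblastoid line exposed 16 h; Hill-fitted AC50, with DMSO as 0% and 15 uM tetraoctylammonium bromide as 100%.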

[12] = MultiTox-Fluor Cytotoxicity Assay - LYMP1-001 - Live Cells (AID 947);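 also: 0% = DMSO only and full inhibition = tetraoctylammonium bromide control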
[13] = Cell Viability - LYMP1-002 - Assay at 16 hr (AID 948);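 also: 0% = DMSO alone and full effect = 92 µM tetraoctylammonium bromide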
Outline: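 LYMP1-002 human lymphoblastoid cells, 2500/well, were treated with compounds for 16 hr at 37 C in complete medium. Viability was read as intracellular ATP by CellTiter-Glo luminescence, and AC50 was derived from a Hill fit to concentration-response data.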

[14] = target: Pyruvate kinase PKM (Homo sapiens) (UniProt P14618); test: qHTS Assay for Activators of Human Muscle Pyruvate Kinase (AID 954; active = well fitted curve in the direction sought with a large enough effect, not every such curve was filed as active;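 also: 0% = uninhibited enzyme and -100% = no enzyme or full thiadiazolimine inhibition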)
Chain of Pyruvate kinase PKM (Homo sapiens) (P14618 whole entry, looked up): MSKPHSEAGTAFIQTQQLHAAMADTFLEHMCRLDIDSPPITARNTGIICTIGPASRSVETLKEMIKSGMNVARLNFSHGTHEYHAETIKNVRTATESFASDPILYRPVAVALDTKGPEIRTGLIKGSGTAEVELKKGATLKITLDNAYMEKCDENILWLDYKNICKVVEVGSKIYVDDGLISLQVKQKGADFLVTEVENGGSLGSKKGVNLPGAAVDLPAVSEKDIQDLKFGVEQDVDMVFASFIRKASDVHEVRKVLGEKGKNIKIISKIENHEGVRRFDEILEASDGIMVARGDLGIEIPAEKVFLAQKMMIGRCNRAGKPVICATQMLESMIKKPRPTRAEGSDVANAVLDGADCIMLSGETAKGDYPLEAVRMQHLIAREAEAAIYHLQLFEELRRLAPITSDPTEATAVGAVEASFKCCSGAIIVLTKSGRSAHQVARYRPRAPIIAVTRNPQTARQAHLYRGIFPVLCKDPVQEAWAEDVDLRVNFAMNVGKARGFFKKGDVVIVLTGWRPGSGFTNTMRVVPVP
Outline: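 ATP production by PKM2 detected via luciferase luminescence after 1 h room-temperature reaction (0.1 nM enzyme, PEP at Km 0.5 mM, ADP 0.1 mM, pH 7.2 imidazole buffer). Inhibition scaled to no-enzyme control; activation referenced to 0.3 nM enzyme wells.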

[15] = MultiTox-Fluor Cytotoxicity Assay - LYMP1-002 - Live Cells (AID 955);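 also: cells exposed to compound for 16 hours; % is scaled to controls: 0 for no effect and ±100 for the full control effect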
Outline: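 In this qHTS viability format, lymphoblastoid cells (LYMP1-002, human) received compound for 16 hr at 37 C. Fluorogenic GF-AFC cleavage by viable cells was detected at 405/510 nm after 1 h at room temperature.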

[16] = qHTS Assay for Identification of Small Molecule Antagonists for NFkB Signaling Pathway (AID 895; active = well fitted inhibition curve with a large enough effect in the signal ratio, with a control signal flat, not every such curve was filed as active; the % refers to the signal ratio; also: potency is read from the fitted curve at half-maximal effect)
Outline: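 ME-180 NFkB-bla cells (beta-lactamase under NFkB response element), plated overnight, treated with compound then 10 pM TNF alpha (about EC50) for 5 hrs at 37 C. LiveBLAzer FRET read at 460/530 nm emission, 405 nm excitation.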

[17] = target: Muscarinic acetylcholine receptor M1 (Rattus norvegicus) (UniProt P08482); test: qHTS Assay for Antagonists of Acetylcholine Muscarinic M1 Receptor: Measurement of IP-One Response (AID 944); also: nearly all actives have a fitted effect of over 75% in size; also: potency is read from the fitted curve at half-maximal effect
Chain of Muscarinic acetylcholine receptor M1 (Rattus norvegicus) (P08482 whole entry, looked up): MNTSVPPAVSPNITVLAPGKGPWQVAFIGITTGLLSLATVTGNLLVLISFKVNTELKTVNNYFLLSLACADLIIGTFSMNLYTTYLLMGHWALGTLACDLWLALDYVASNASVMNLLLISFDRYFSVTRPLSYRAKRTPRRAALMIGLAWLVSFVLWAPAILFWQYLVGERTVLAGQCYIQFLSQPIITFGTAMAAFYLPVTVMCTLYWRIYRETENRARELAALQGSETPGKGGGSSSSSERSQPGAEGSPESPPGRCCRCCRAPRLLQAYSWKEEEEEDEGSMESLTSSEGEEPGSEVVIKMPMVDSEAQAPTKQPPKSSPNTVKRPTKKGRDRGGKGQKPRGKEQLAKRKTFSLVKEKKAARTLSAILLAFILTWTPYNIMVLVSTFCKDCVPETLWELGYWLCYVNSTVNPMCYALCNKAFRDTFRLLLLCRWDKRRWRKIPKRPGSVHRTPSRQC
Outline: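 Antagonism was measured as loss of carbachol-driven (EC80) IP1 accumulation in CHO cells carrying rat M1, using a homogeneous IP-One TR-FRET kit read at 620 and 665 nm.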

[18] = target: Muscarinic acetylcholine receptor M1 (Rattus norvegicus) (UniProt P08482); test: qHTS Assay for Antagonists of Acetylcholine Muscarinic M1 Receptor: Kinetic Measurement of Intracellular Calcium Response (AID 943);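 also: Fluo-4 calcium signal as peak divided by basal fluorescence over 4 min; series mostly up to about 35 µM; nearly all actives have a fitted effect of over 75% in size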
Outline: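 Quantitative HTS in CHO-M1 (rat receptor) cells: 10 min compound exposure ahead of 100 nM carbachol, Fluo-4 fluorescence followed 4 min, value expressed as peak-to-basal ratio.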

[19] = target: Cytochrome P450 3A4 (Homo sapiens) (UniProt P08684); test: qHTS Assay for Activators of Cytochrome P450 3A4 (AID 885); also: nearly all actives have a fitted effect of over 65% in size
Outline: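 Luminescent readout of luciferin formed from 25 uM Luciferin-PPXE (KM level) by 20 nM CYP3A4 in 200 mM KPO4, with 60 min NADPH-driven reaction at room temperature after 10 min compound exposure. Ketoconazole (57 uM) defined 100% inhibition.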

[20] = qHTS Assay for Identification of Small Molecule Agonists for Hypoxia Response Element Signaling Pathway (AID 914; active = well fitted activation curve with a large enough effect in the signal ratio, with a control signal flat, not every such curve was filed as active; the % refers to the signal ratio; also: % of control where 0% means no effect); conditions: ME-180 (cervical carcinoma) HRE-bla reporter, beta-lactamase ratio, CoCl2, 17 h; hits give high values
Outline: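 A beta-lactamase reporter under hypoxia response element control in ME-180 cells served as the system. Compound titrations plus EC50 CoCl2 ran 17 h at 37 degrees Celsius; AC50 values were fitted from %Activity.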

O=P1(N(CCCl)CCCl)NCCCO1 (centres undefined)
inactive: outcome [1] | outcome [2] | outcome [3] | Potency [4] | Potency [5] | Potency [6] | outcome [7] | outcome [8] | outcome [9] | outcome [10] | outcome [11] | outcome [12] | outcome [13] | outcome [14] | outcome [15]

Oc1ccc(Cl)cc1
inactive: outcome [1] | Potency [4] | outcome [8] | outcome [9] | outcome [11] | outcome [12] | outcome [13] | outcome [15]

O=C(O)CCCc1ccc(N(CCCl)CCCl)cc1
active: Potency [16] 8.91 µM
inactive: outcome [1] | outcome [2] | outcome [3] | Potency [4] | Potency [5] | Potency [6] | outcome [9] | outcome [10] | outcome [11] | outcome [13] | outcome [14] | outcome [15]

Nc1ccccc1C(=O)O
inactive: outcome [1] | Potency [4] | outcome [8] | outcome [11] | outcome [12] | outcome [13] | outcome [15]

C[C@]12CCC(=O)C=C1CC[C@@H]1[C@@H]2CC[C@@]2(C)[C@H]1CC[C@]2(C)O
inactive: outcome [1] | Potency [4] | outcome [8] | outcome [12] | outcome [13] | outcome [15]

NCCc1ccc(O)cc1
inactive: outcome [1] | outcome [2] | Potency [4] | Potency [6] | outcome [7] | outcome [8] | outcome [9] | Potency [17] | outcome [10] | outcome [11] | outcome [12] | outcome [13] | outcome [14] | outcome [15]

C[C@]12CCC(=O)C=C1CC[C@@H]1[C@@H]2CC[C@]2(C)C(=O)CC[C@@H]12
inactive: outcome [1] | outcome [2] | Potency [4] | outcome [7] | outcome [8] | outcome [18] | Potency [17] | outcome [10] | outcome [11] | outcome [12] | outcome [13] | outcome [14] | outcome [15]

Nc1ccccc1
inactive: outcome [1] | Potency [4] | outcome [8] | outcome [11] | outcome [12] | outcome [13] | outcome [15]

C=CCc1ccc(O)c(OC)c1
inactive: outcome [19]

CCC1(CC)C(=O)C=CNC1=O
inactive: Potency [4] | activation [20] -12.7% | outcome [9]

O=C1c2ccccc2C(=O)c2ccccc21
inactive: Potency [4] | outcome [9]

Cn1c(=O)c2[nH]cnc2n(C)c1=O
inactive: Potency [6]

c1ccc2c(c1)sc1ccccc12
inactive: Potency [4] | outcome [9]

CC(C)N(CCC(C(N)=O)(c1ccccc1)c1ccccn1)C(C)C (centres undefined)
inactive: outcome [9]

Nc1ccc(O)cc1
inactive: outcome [19]

Cc1ncsc1CCCl
active: Potency [6] 7.94 µM

COc1c2c(cc3c1OCO3)CCN(C)C2
inactive: activation [20] -5.25%
active: Potency [5] 3.98 µM

COc1cc(-c2ccc(=O)[nH]n2)ccc1OC(F)F
inactive: outcome [3]

NC(=O)c1cc([N+](=O)[O-])cc([N+](=O)[O-])c1
active: Potency [4] 7.94 µM
inactive: outcome [19] | outcome [9]

NC(=O)CS(=O)C(c1ccccc1)c1ccccc1 (centres undefined)
inactive: Potency [4] | outcome [9]

C=CCN1C[C@H](C)N([C@H](c2ccc(C(=O)N(CC)CC)cc2)c2cccc(OC)c2)C[C@H]1C
active: Potency [5] 1.58 µM

CC(=O)N1CCN(c2ccc(OC[C@H]3CO[C@](Cn4ccnc4)(c4ccc(Cl)cc4Cl)O3)cc2)CC1
active: Potency [17] 8.91 µM

COc1ccc2c(c1)C13CCCC[C@@H]1C(C2)N(C)CC3 (some centres undefined)
active: Potency [5] 3.98 µM

CC(C)(C)NCC(O)c1ccccc1Cl (centres undefined)
inactive: Potency [4] | outcome [9]

O=c1oc2ccccc2c(O)c1Cc1c(O)c2ccccc2oc1=O
inactive: outcome [9]

CCCCCCNC(=O)n1cc(F)c(=O)[nH]c1=O
active: Potency [4] 20 µM
inactive: outcome [19]

CC(NC(C)(C)C)C(=O)c1cccc(Cl)c1 (centres undefined)
inactive: Potency [4] | outcome [9]

CNC(C)(C)Cc1ccccc1
inactive: Potency [4] | outcome [9]

CCC1(c2ccc(N)cc2)CCC(=O)NC1=O (centres undefined)
inactive: outcome [19] | outcome [9]

CCOP(=S)(OCC)Oc1ccc2c(C)c(Cl)c(=O)oc2c1
inactive: outcome [19] | outcome [9]
